Compounds without any hit were thinned out: in the full panel of roughly 83,000, 20% have a hit.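 A percent growth of 40 corresponds to 60% growth inhibition; 0 means no net growth; -100 means all cells died. Active threshold: below 10.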 Activity calls are given as the source filed them.
What follows are compounds tested on HT29 colon (assay: NCI-60 one-dose screen, 48 h (100 = growth as untreated, 0 = no growth, -100 = all killed)). Conditions: 10 µM unless noted.

| SMILES | growth |
| --- | --- |
| CC1=C(CNO)C2=C(C)C3(CC3)[C@@](C)(O)C(=O)C2=C1 | 41.4% (inactive) |
| COc1ccc(O)c(CNC(=O)CN2CCCC2=O)c1 | 104% (inactive) |
| CN1CCCCC1C(C)(O)c1ccccc1 (configuration not stated) | 93.4% (inactive) |
| COC(=O)CC[C@H](Cc1ccccc1)NC(=O)c1csc([C@@H](C[C@H](C(C)C)N(C)C(=O)[C@@H](NC(=O)[C@H]2CCCCN2C)C(C)C)OC(C)=O)n1 | 5.29% (active) |
| COc1ccc(N(CC(=O)NCCC[Te]c2ccccc2)C(=O)CNC(=O)OC(C)(C)C)cc1 | -36.8% (active) |
| COC(=O)[C@@H](C)C[C@H](Cc1ccccc1)NC(=O)c1csc([C@@H](C[C@H](C(C)C)N(C)C(=O)[C@@H](NC(=O)[C@H]2CCCCN2C)C(C)C)OC(C)=O)n1 | 5.25% (active) |
| COC1OC(CO)C(O)C(O)[CH]1[Hg][O]C(C)=O (configuration not stated) | 79.8% (inactive) |
| CC12CC=CCC1CCC1C2CCC2(C)C(c3ccc(=O)oc3)CCC12O (configuration not stated) | -44.7% (active) |
| O=C1C2CC=CCC2C(=O)N1SC(Cl)(Cl)Cl (configuration not stated) | 89.2% (inactive) |
| CCOC(=O)[C@@H](C)C[C@H](Cc1ccccc1)NC(=O)c1nc([C@@H](C[C@H](C(C)C)N(C)C(=O)[C@@H](NC(=O)[C@H]2CCCCN2C)C(C)C)OC(C)=O)sc1CCOCc1ccccc1 | -50.7% (active) |
| COP(=S)(N1CC1)N1CC1 | 103% (inactive) |
| COC(=O)[C@@H](C)C[C@H](Cc1ccccc1)NC(=O)c1nc([C@@H](C[C@H](C(C)C)N(C)C(=O)[C@@H](NC(=O)[C@H]2CCCCN2C)C(C)C)OC(C)=O)sc1C(C)C | 1.52% (active) |
